Source: PubChem BioAssay
SW480 rereplic – DNA re-replication induction in SW480 cells | SW480 DNA re-replication, Hoechst DNA content imaging, 48 h | Potency, µM (highest dose often 46.1 µM), inactives show at the highest dose re-replication activation, usual class: activators | 340,000 tested, 1.8% active | AID 624297; further: % of control where 0% means no effect; nearly all actives have a fitted effect of over 55% in size
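SW480 cells exposed to compounds for 48 hr at 37 C, 5% CO2, then Hoechst-stained 40 min. Nuclear DNA content imaged by fluorescence scanning (405 nm excitation, 500-530 nm emission); re-replication scored as increased high-intensity nuclei.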
HT1080NT lethal – kills 2HG-producing HT-1080-NT fibrosarcoma cells; HT-1080-NT fibrosarcoma viability, CellTiter-Glo ATP luminescence, 48 h; Potency, µM (series often up to 46.1 µM), for the others: top-dose activity, negative = less viability, usual class: cytotoxic; 360,000 tested, 1.6% active; AID 686970;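 further: NT is the 2HG producing partner of a matched IDH1 knockdown line; 0% = DMSO-treated cells and -100% = media-only wells without cells; nearly all actives have a fitted effect of over 55% in size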
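HT-1080-NT fibrosarcoma cells (2HG-overproducing), 750 cells/well in RPMI with 5% FBS, dosed after 2 h and incubated 48 h at 37C. CellTiter-Glo luminescence normalized to DMSO and no-cell wells; concentration-response curves fitted and classed.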
KB-3-1 tox – KB-3-1 parental cell cytotoxicity | AID 1347075 | 400,000 tested, 1.4% active | Potency, µM (highest dose often 46.1 µM), usual class: cytotoxic | KB-3-1 viability, CellTiter-Glo ATP luminescence, 72 h; further: on the % scale 0 is the no-effect control and ±100 the full control effect; nearly all actives have a fitted effect of over 60% in size
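Using CellTiter-Glo luminescence, growth of non-resistant KB-3-1 adenocarcinoma cells is assessed 72 h after pin-tool compound addition at 37 °C. Normalized responses across the concentration series yield fitted curves.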
HT1080 IDH1KD tx – kills HT-1080 cells with IDH1 knockdown; Potency, µM (series often up to 46.1 µM), inactives show at the top dose activity, negative = toxicity, most hits filed as cytotoxic; HT-1080 IDH1 knockdown viability, ATP luminescence, 48 h; 360,000 tested, 2% active;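 further: 0% = DMSO wells and -100% = cell-free medium wells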
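Using the IDH1-knockdown HT-1080 line run in the same batch and compound series as the NT line, viability after 48 h at 37 °C was determined by CellTiter-Glo luminescence and expressed as % activity.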
MCF10A rereplic – DNA re-replication induction in MCF 10a cells. MCF 10A DNA re-replication, Hoechst nuclear intensity, 48 h. Potency, µM (doses to about 46.1 µM), inactives show top-dose activity, positive = re-replication, usual class: activators. 350,000 tested, 2.9% active; further: % of control where 0% means no effect; nearly all actives have a fitted effect of over 50% in size
KB-V1 cytotox – kills drug-selected multidrug resistant KB-V1 cells. KB-V1 MDR cells viability, CellTiter-Glo, 72 h. Potency, µM (doses to about 46.1 µM), hits mostly cytotoxic. 400,000 tested, 3.4% active. AID 1347076; further: on the % scale 0 is the no-effect control and ±100 the full control effect; nearly all actives have a fitted effect of over 60% in size
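Drug-selected KB-V1 cells, grown in DMEM lacking phenol red with 10% FBS, receive compound titrations; after three days at 37 degrees C, surviving cell ATP is quantified by CellTiter-Glo luminescence and responses normalized and curve-fitted.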
The depositor's hits bear a star; i = inactive; ? = inconclusive; / = no result shown. Sampled rows, rich in hits. Any-hit rate of the full collection: about 7.9%. The call rests on the fitted dose curve; in most records, active means well fitted curve in the direction sought with a large enough effect; inconclusive means small, poorly fitted or top-dose-only effect, or another doubt; inactive means no such curve, though single readings can be large; an effect the other way counts as inactive or inconclusive. Potency means the concentration at half of the fitted maximal effect.

SMILES	SW480 rereplic	HT1080NT lethal	KB-3-1 tox	HT1080 IDH1KD tx	MCF10A rereplic	KB-V1 cytotox
Cc1ccc(Cl)cc1NC(=O)CC(O)(C(F)(F)F)C(F)(F)F	18.4µM*	20µM*	?	?	26.6%	20.6µM*
Cc1ccc(-c2ccc(/C=N\NC(=O)c3cc4c(ccc5ccccc54)o3)o2)cc1[N+](=O)[O-]	12.5%	?	?	24.0%	7.31µM*	?
O[C@H]1CN(Cc2cccs2)[C@@H](c2ccccc2)C[C@@H]1n1cc(C2CC2)nn1	/	-5.7%	i	2.8%	/	i
C[C@H]1CCC[C@]2(C)C[C@H]3OC(=O)C(CN4CCCCCC4)[C@H]3C=C12 (some centres not stated)	?	16.4µM*	?	?	?	i
CCCCNC1C(CC)C(CCC)C(C#N)(C#N)C1(C#N)C#N (configuration not stated)	?	?	?	?	20.6µM*	?
Cc1cc(C)nc(NC(N)=NCCc2c[nH]c3ccccc23)n1	8.4%	-13.0%	?	?	9.1%	i
COc1ccc(-c2nnc(CSc3nc4ccccc4c(=O)n3CC(C)C)o2)cc1OC	2.5%	?	i	?	-1.2%	20.6µM*
CCN(CC)C(=O)c1sc(NC(=O)Cc2cccs2)c(C#N)c1C	15.9%	7.7%	i	-12.7%	0.9%	?
CCOC(=O)c1cc(-c2ccc3c(c2)OCCO3)nc2c1c(C)nn2CCC#N	?	-8.6%	i	-3.3%	11.6µM*	i
COCCCNC(=O)c1ccc2nc([C@@H]3O[C@H](CO)[C@H](O)[C@H](O)[C@H]3O)[nH]c2c1	/	21.6%	i	16.5%	/	i
CC(=O)Nc1ccc(Nc2nc(C(F)(F)F)nc3c2nnn3Cc2ccccc2Cl)cc1	?	-28.7%	i	?	?	?
CNc1ncnc(Sc2nc(N)nc3nc[nH]c23)c1[N+](=O)[O-]	2.91µM*	2.91µM*	?	1.3µM*	?	1.03µM*
COc1cccc(-c2cnc3c(NC=O)cc(-c4ccccc4Oc4ccccc4)cn23)c1	/	?	?	?	/	20.6µM*
COc1ccc(-c2noc(CSc3nnc(-c4ccncc4)n3-c3ccc(C)cc3)n2)cc1	/	/	i	/	/	i
O=C(N/N=C/c1ccc(-c2ccc(Cl)c(C(=O)O)c2)o1)c1cc2c(ccc3ccccc32)o1	?	-15.2%	i	-24.0%	20.6µM*	i
Cc1cccc(NC(=O)CN2C(=O)CCn3nc(-c4cccn4C)cc32)c1C	/	/	i	/	/	i
COc1ccc(/C=C/C(=O)c2ccc(O)cc2)cc1COc1ccc(F)cc1	-10.0%	?	i	?	3.6%	i
CC(=O)N1CCCc2cc(S(=O)(=O)N3CCN(c4ccccc4F)CC3)ccc21	/	/	?	/	/	i
Cc1ccc(C(=O)NC2(C(F)(F)F)C(=O)Nc3c2c(=O)[nH]c(=O)n3CCc2ccccc2)cc1 (configuration not stated)	/	/	i	/	/	?
CCC(Oc1ccccc1)C(=O)N1CCN(S(=O)(=O)c2ccccc2)CC1 (configuration not stated)	-25.0%	-3.4%	i	4.0%	15.9%	?
COCCOC(=O)C1=C(C)NC(SCC(=O)NC(C)(C)C)=C(C#N)C1c1ccco1 (configuration not stated)	18.1%	-1.2%	i	-3.3%	?	?
Cc1ccc2nc(Cl)c3cc(C(=O)NC4CCC(C)CC4)sc3c2c1 (configuration not stated)	/	/	i	/	/	i
C[C@]12CCC(=O)C=C1CC[C@@H]1[C@@H]2CC[C@@]2(C)[C@H]1CC[C@@]21CCC(=O)O1	8.2%	-0.7%	i	-0.6%	-0.3%	i
COC(=O)c1ccc(N2CCc3ccccc32)c([N+](=O)[O-])c1	-5.9%	10.1%	i	15.9%	?	i
Cn1c(SCc2nc3ccccc3c(=O)[nH]2)nc2ccccc21	1.8%	-1.9%	i	-9.0%	-26.9%	?
SMILES	SW480 rereplic	HT1080NT lethal	KB-3-1 tox	HT1080 IDH1KD tx	MCF10A rereplic	KB-V1 cytotox
Cc1ccc(S(=O)(=O)N2CCc3cc(C(=O)N(C)Cc4ccccc4)ccc32)cc1	/	/	i	/	/	?
Cc1cccc(C#CC2=CC(=O)CC(C)(C)C2)c1	/	15.6%	i	0.1%	/	i
COc1ccc(CN(Cc2ccccc2)C(=O)CN2CCN(C)CC2)cc1COc1ccc(NC(C)=O)cc1	/	-16.3%	/	-13.6%	/	/
COc1cccc2c(=O)c3c(cnn3C)n(C)c12	23.8%	-3.4%	i	-7.9%	?	20.6µM*
CCOc1ccc(C=Nc2ccc(/C=C/c3ccnc4ccccc34)cc2)cc1OCC	/	/	i	/	/	i
Cc1[nH]nc2c1C(C1CC=CCC1)C(C#N)=C(N)O2 (configuration not stated)	?	?	?	?	?	i
Cc1ccc(-n2c3nc(=O)n(C)c(=O)c-3cc3ccccc32)cc1	?	10.6%	i	13.7%	9.2%	i
Cc1ccc2oc(=S)n(C)c2c1	?	-3.8%	i	-10.1%	-7.2%	i
Clc1ccc(-c2noc(CSc3nnc(-c4ccncc4)n3-c3ccccc3)n2)cc1	?	?	i	?	?	2.59µM*
COc1cc2c(cc1OC)/C(=C/c1ccc(Br)cc1)C(=O)OC2	?	?	20.6µM*	?	?	?
c1ccc(CCNc2ncnc3ccccc23)cc1	9.1%	?	?	2.06µM*	6.6%	?
O=C(Nc1ccc(F)c(F)c1)C1CCN(S(=O)(=O)c2cccs2)CC1	4.5%	2.9%	i	8.4%	11.8%	16.4µM*
O=C(NC(c1ccc(Cl)cc1)c1cnccn1)C1CCN(Cc2ccccc2)CC1 (configuration not stated)	/	6.7%	i	3.8%	/	i
O=C(Nc1cccc(S(=O)(=O)N2CCCCC2)c1)c1ccc2c(=O)n3c(nc2c1)CCCCC3	-7.7%	-18.7%	11.6µM*	?	23.8%	5.8µM*
